The nature of assay [1]: qHTS assay to identify small molecule antagonists of the estrogen related receptor (ERR) signaling pathway from Tox21 library - cell viability counter screen (AID 1224834). Also: nearly all actives have a fitted effect of over 30% in size. The essentials: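 Viability readout (CellTiter-Fluor fluorescence, 30 min at 37 C) multiplexed with the ERR assay; cells treated 17.5 h at 37 C with compounds delivered in DMSO.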
In general terms: In qHTS, concentration-response curves come from the screen itself.

Assay [2] addresses Luciferin 4-monooxygenase (Photinus pyralis) (UniProt P08659). Put plainly: qHTS assay to identify small molecule inhibitors of firefly luciferase (AID 1224835). Also: nearly all actives have a fitted effect of over 25% in size. Put shortly: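 Biochemical qHTS: compounds run as interplate titrations against purified firefly enzyme, with D-luciferin and ATP each at its KM concentration. Light output recorded by CCD imaging.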
Assay [3] can be described thus: qHTS assay to identify small molecule agonists of the constitutive androstane receptor (CAR) signaling pathway - cell viability counter screen (AID 1224836). Also: nearly all actives have a fitted effect of over 45% in size. The essentials: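 HepG2 cells stably carrying hCAR and a CYP2B6-2.2kb reporter were plated 4 h, then given compounds at 15 concentrations plus PK11195 (final 0.75 uM). After 23 h at 37 C, viability was read by CellTiter-Fluor fluorescence.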

Assay [4] is described as follows: qHTS assay to identify small molecule antagonists of the constitutive androstane receptor (CAR) signaling pathway - cell viability counter screen (AID 1224837). Also: nearly all actives have a fitted effect of over 45% in size. Put shortly:
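Fluorescence from CellTiter-Fluor served as the viability signal. Human hepatoma HepG2 cells stably bearing hCAR and CYP2B6-2.2kb received compound plus CITCO (50 nM final) for 23 hr.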

For assay [5], the target named is Nuclear receptor subfamily 1 group I member 3 (Homo sapiens) (UniProt Q14994). Put plainly: qHTS assay to identify small molecule antagonists of the constitutive androstane receptor (CAR) signaling pathway (AID 1224838). Also: nearly all actives have a fitted effect of over 40% in size. Also: potency is read from the fitted curve at half-maximal effect. The essentials:
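Quantitative HTS in double-stable HepG2-CYP2B6-hCAR cells. After 4 h plating, cells get compound (15 concentrations) and CITCO at 50 nM final, incubate 24 h at 37 C, then ONE-Glo luminescence is read.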

The target is the same in assay [6]. In words: qHTS assay to identify small molecule agonists of the constitutive androstane receptor (CAR) signaling pathway (AID 1224839). Also: nearly all actives have a fitted effect of over 15% in size. Put shortly: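 HepG2 cells stably expressing hCAR and a CYP2B6-2.2kb luciferase reporter were treated with compounds at 15 concentrations plus 0.75 uM PK11195 (final) for 24 h at 37 C; luminescence was read after ONE-Glo addition.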

Assay [7] in a line: qHTS assay to identify small molecule antagonists of the estrogen related receptor signaling pathway with the pleiotropic PPARgamma coactivator (PGC) from Tox21 10K library - cell viability counter screen (AID 1224840; active = well fitted cell-killing curve with a large enough effect in the repeat runs, not every such curve was filed as active; also: nearly all actives have a fitted effect of over 40% in size). Put shortly: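 Compounds in DMSO, alongside positive and negative controls, were pinned onto PGC/ERR cells (2,000 per well). Exposure lasted 17.5 hours at 37 C, followed by a 30-minute CellTiter-Fluor incubation and fluorescence reading.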

The nature of assay [8]: qHTS assay to identify small molecule antagonists of the estrogen related receptor signaling pathway with the pleiotropic PPARgamma coactivator (PGC) from Tox21 10K library (AID 1224841; call rule not given here; also: actives are mostly falling curves and most rising ones were filed inactive; nearly all actives have a fitted effect of over 50% in size). The essentials:
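Compound exposure ran 18 hours at 37 C in PGC/ERR cells (2,000/well) that had first rested 6 hours in a 37 C/5% CO2 incubator. Luciferase activity was then detected with One-Glo after a 30-minute room-temperature step.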

The nature of assay [9]: qHTS assay to identify small molecule agonists of the hypoxia (HIF-1) signaling pathway - cell viability counter screen (AID 1224844; calls by dose curve; also: nearly all actives have a fitted effect of over 50% in size). The essentials: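 Luminescent ATP content (CellTiter-Glo, 30 min, room temperature) served as the viability measure in HRE-bla ME-180 cells exposed to compounds for 17 hrs in low-serum medium (0.5% dialyzed FBS).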
Assay [10] is described as follows: qHTS assay to identify small molecule agonists of H2AX (AID 1224845; active = well fitted activation curve with a large enough effect in the signal ratio in the repeat runs, not every such curve was filed as active; the % refers to the signal ratio). The essentials:
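Wild-type CHO-K1 cells, plated overnight, exposed 3hr at 37C to 15 concentrations (0.76% DMSO final). Lysed, then HTRF anti-pH2AX (S139) cryptate and anti-H2AX-d2 antibodies, 24 hr room temperature; 665/620 nm emission read.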

Assay [11] can be described thus: qHTS assay to identify small molecule agonists of the hypoxia (HIF-1) signaling pathway (AID 1224846; active = well fitted activation curve with a large enough effect in the signal ratio in the repeat runs, not every such curve was filed as active; the % refers to the signal ratio). Put shortly:
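Measured by blue/green FRET after loading CCF4-AM: beta-lactamase expressed from a hypoxia response element in ME-180 cells. Test agents were delivered in DMSO and left 17 hrs; cells had been plated 5 hrs earlier in low-serum (0.5% dialyzed FBS) medium.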

The nature of assay [12]: qHTS assay to identify small molecule agonists of H2AX - cell viability counter screen (AID 1224847; calls by dose curve; also: top concentration of the series differs between compounds; nearly all actives have a fitted effect of over 30% in size). Put shortly: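 Wild-type CHO-K1 cells (10% FBS medium) were plated overnight at 37C, exposed to compounds at 15 concentrations for 3 hr at 37C (0.76% DMSO final), and viability was read as CellTiter-Glo luminescence after 30 min at room temperature.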
The nature of assay [13]: qHTS assay to identify small molecule antagonists of the estrogen related receptor (ERR) signaling pathway from Tox21 library (AID 1224848). Also: nearly all actives have a fitted effect of over 50% in size. Put shortly: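 ERR reporter cell line (from NTP) seeded 2,000 cells/well, rested 6 h at 37 C/5% CO2, then pin-dosed with compounds in DMSO. After 18 h at 37 C, ONE-Glo added; luminescence read after 30 min at room temperature.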
Assay [14] is described as follows: qHTS assay to identify small molecule agonists of the estrogen related receptor (ERR) signaling pathway from Tox21 library (AID 1224849; calls by dose curve; also: nearly all actives have a fitted effect of over 15% in size). The settings on record: ERR reporter cell line, ONE-Glo luciferase, 18 h. The essentials: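 We plated ERR reporter cells, waited 6 h, added compounds in DMSO by pin tool and incubated them 18 h at 37 C. ONE-Glo was then added and luminescence read after 30 min.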

The nature of assay [15]: qHTS RealTime-Glo MT Cell Viability Assay in HepG2 cells - 24 hour (AID 1224867). Also: nearly all actives have a fitted effect of over 50% in size. Put shortly: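 Viability was tracked continuously by NanoLuc luminescence from prosubstrate reduced by living HepG2 cells, at successive time points over 40 h of compound exposure. Cells with reagent were preincubated 5 h at 37 °C before compound addition.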
The nature of assay [16]: qHTS RealTime-Glo MT Cell Viability Assay in HEK293 cells - 32 hour (AID 1224868). The essentials:
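Viability tracked continuously by luminescence as live cells reduce a prosubstrate for NanoLuc; HEK293 cells preincubated 5 h, compound-treated at 37 C, and read at 0, 8, 16, 24, 32 and 40 h.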

A short description of assay [17]: A CellTox Green Cytotoxicity Assay to monitor cytotoxicity in HEK293 cells - 0 hour (AID 1224869). Also: nearly all actives have a fitted effect of over 50% in size. The essentials:
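Each value comes from one timepoint of a single continuous run in which HEK293 cells with CellTox Green were exposed to compound for up to 40 h at 37 C, dye fluorescence rising with cell death.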

A short description of assay [18]: qHTS RealTime-Glo MT Cell Viability Assay in HepG2 cells - 40 hour (AID 1224870). Also: nearly all actives have a fitted effect of over 50% in size. Put shortly:
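HepG2 cells (600/well) mixed with RealTime-Glo MT reagent, settled 5 h at 37 C/5% CO2 before compound addition. Nonlytic NanoLuc luminescence from viable-cell prosubstrate reduction read repeatedly during 40 h treatment at 37 C.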

Assay [19] addresses Thyrotropin receptor (Homo sapiens) (UniProt P16473). In words: qHTS assay to identify small molecule agonists of the thyroid stimulating hormone receptor (TSHR) signaling pathway (AID 1224843; calls by dose curve; also: nearly all actives have a fitted effect of over 45% in size). The essentials: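 TSHR-HEK293 cells in agonist mode, 30 min room-temperature step, then cAMP measured by competitive HTRF (cAMP-d2 with anti-cAMP cryptate) after 1 h at room temperature. Tested at 15 concentrations in triplicate.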

Values joined by “and” are separate entries in the source; they are usually repeats but may differ in a detail not shown here. Equal entries are not always repeated. Unmarked numbers belong to inactive results. Results filed as inconclusive are left out. Active and inactive are the calls of the source. Unless noted, calls follow the shape of the dose curve; as a rule, active = well fitted curve in the direction sought with a large enough effect in the repeat runs; inconclusive = weak or mixed curves; inactive = no such curve, though single readings can be large; an effect the other way counts as inactive or inconclusive.
% is scaled to controls: 0 for no effect and ±100 for the full control effect.

Chain of Nuclear receptor subfamily 1 group I member 3 (Homo sapiens) (Q14994 whole entry, looked up): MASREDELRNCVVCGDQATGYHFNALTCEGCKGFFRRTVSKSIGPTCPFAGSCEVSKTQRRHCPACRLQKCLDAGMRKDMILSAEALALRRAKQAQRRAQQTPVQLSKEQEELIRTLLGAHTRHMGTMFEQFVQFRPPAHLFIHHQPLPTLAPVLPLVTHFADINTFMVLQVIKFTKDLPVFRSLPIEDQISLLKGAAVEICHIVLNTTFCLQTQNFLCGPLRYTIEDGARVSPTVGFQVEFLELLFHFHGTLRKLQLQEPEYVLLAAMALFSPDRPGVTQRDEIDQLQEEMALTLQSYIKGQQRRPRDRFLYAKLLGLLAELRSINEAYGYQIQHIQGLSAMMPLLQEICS
Chain of Thyrotropin receptor (Homo sapiens) (P16473 whole entry, looked up): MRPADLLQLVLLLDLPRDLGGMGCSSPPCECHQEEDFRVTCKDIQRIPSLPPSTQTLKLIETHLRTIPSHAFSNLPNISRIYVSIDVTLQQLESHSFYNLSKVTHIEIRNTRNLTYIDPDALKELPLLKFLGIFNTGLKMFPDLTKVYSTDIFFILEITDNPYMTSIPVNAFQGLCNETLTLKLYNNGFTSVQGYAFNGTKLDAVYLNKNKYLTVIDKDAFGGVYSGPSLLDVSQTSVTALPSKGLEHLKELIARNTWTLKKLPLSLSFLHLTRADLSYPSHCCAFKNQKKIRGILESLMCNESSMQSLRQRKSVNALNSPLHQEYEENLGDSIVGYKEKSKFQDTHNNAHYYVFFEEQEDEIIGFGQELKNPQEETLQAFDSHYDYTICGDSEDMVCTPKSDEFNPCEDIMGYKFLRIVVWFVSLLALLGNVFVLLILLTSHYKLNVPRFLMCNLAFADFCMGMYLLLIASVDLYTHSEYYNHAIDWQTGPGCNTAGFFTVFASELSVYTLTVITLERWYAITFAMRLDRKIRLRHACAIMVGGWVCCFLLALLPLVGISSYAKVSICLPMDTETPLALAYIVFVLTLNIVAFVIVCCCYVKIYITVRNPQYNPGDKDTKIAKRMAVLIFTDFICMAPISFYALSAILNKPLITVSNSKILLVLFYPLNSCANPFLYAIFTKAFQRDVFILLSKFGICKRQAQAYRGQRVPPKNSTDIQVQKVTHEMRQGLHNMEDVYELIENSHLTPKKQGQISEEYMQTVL
Chain of Luciferin 4-monooxygenase (Photinus pyralis) (P08659 whole entry, looked up): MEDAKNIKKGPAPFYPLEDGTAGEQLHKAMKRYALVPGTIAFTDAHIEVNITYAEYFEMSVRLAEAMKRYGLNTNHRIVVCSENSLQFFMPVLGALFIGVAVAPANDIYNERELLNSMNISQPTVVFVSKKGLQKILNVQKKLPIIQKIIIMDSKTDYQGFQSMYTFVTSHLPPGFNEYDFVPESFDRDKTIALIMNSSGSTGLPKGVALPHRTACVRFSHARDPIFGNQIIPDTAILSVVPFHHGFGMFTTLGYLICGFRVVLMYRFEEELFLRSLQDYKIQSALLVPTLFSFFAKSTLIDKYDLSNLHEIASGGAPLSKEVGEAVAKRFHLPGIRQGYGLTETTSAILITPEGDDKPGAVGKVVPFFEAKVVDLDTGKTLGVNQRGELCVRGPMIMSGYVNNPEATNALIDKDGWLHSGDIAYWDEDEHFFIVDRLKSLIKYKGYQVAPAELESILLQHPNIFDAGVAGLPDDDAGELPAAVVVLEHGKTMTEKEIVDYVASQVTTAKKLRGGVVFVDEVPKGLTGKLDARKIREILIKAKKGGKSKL

For the compound `CC(C)CC(C)CC(O)CC(C)C` (stereo not given), the Potency entry in assay [1], in [2], in assay [3], in assay [4], in [5] and in assay [6] was “inactive” in each case. The Potency result in [7], in assay [8], in assay [9], in [10], in assay [12] and in assay [13] was “inactive” each time. Further, the Potency entry in assay [16] and in assay [17] was “inactive” throughout. For the same compound, the call in [11], in [15] and in assay [18] was inactive. The activity change, positive = activation in [14] (at 92.4 µM (top of the series)) is 3.18% and 4.59%.

Turning to `COc1cc(C=O)ccc1O`, the Potency entry in [1], in assay [2], in [3], in [4], in [5] and in assay [6] was “inactive” each time. For the same compound, the Potency result in assay [7], in assay [19], in [9], in assay [10], in assay [12] and in [16] was “inactive” in each case. Moreover, the Potency result in assay [17] is “inactive”. Further, the call in assay [11], in [15] and in assay [18] was inactive.

With `Cc1cccc(C)c1O`, the Potency result in assay [1], in assay [2], in assay [3], in [4], in assay [5] and in assay [6] was “inactive” throughout. Further, the Potency result in [7], in assay [8], in [9], in assay [10], in assay [12] and in assay [13] was “inactive” each time. Also, the Potency result in assay [16] and in assay [17] was “inactive” in each case. The compound was classed as inactive in [11], in assay [15] and in assay [18]. In addition, the activity change, positive = activation in assay [14] (at 92.4 µM (top of the series)) was 7.32% and 4.77%.

As to `CCOCCO`, the Potency entry in [1], in assay [2], in assay [3], in assay [4], in assay [5] and in assay [6] was “inactive” throughout. Further, the Potency entry in assay [7], in assay [19], in assay [9], in assay [10], in assay [12] and in assay [16] was “inactive” throughout. For the same compound, in assay [17], the Potency result is “inactive”. The compound was called inactive in assay [11], in assay [15] and in [18].

Regarding `CCCCOCCOCCOC(C)=O`, the Potency result in assay [1], in [2], in assay [3], in assay [4], in [5] and in [6] was “inactive” each time. The Potency result in assay [7], in [8], in assay [9], in [10], in assay [12] and in [13] was “inactive” in each case. For the same compound, the Potency result in assay [16] and in [17] was “inactive” each time. Moreover, the result in [11], in assay [15] and in assay [18] was inactive. Besides, the activity change, positive = activation in [14] (at 92.4 µM (top of the series)) is 0.387% and 1.02%.

`CCCCCCCC(=O)OCC(O)CO` (stereo not given): the Potency result in assay [1], in assay [2], in [3], in [4], in assay [5] and in assay [6] was “inactive” throughout. Further, the Potency result in assay [7], in assay [8], in assay [19], in assay [9], in assay [10] and in [12] was “inactive” in each case. Besides, the Potency entry in assay [13], in assay [16] and in assay [17] was “inactive” in each case. Also, the call in [11], in assay [15] and in assay [18] was inactive. For the same compound, the activity change, positive = activation in [14] (at 92.4 µM (top of the series)) is 1.37%.

Regarding `CCCCCCCCOc1ccc(C(=O)c2ccccc2)c(O)c1`, the Potency result in assay [1], in assay [2], in [3], in [4], in assay [6] and in assay [7] was “inactive” each time. Moreover, the Potency result in [8], in assay [19], in assay [9], in [10], in assay [12] and in assay [13] was “inactive” throughout. Further, the Potency result in assay [16] and in [17] was “inactive” throughout. Also, the Potency in assay [5] was 7.5 µM (active). Besides, the outcome in [11], in assay [15] and in assay [18] was inactive. For the same compound, the activity change, positive = activation in assay [14] (at 42.5 µM (top of the series)) is -7.25%; in assay [14] (at 92.4 µM (top of the series)) it was 6.94% and -4.94%.

(Values after PubChem BioAssay (Tox21).)
